For twelve compounds, composite z-score results are on record in PubChem BioAssay.

The assay concerns Sam68 (KHDRBS1). Put plainly: Sam68 small-molecule binders, primary screen, biochemical, small-molecule microarray, 635 nm fluorescence (AID 1125).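 Also: score merges 667 nm channel intensity with signal to noise over triplicate slides.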 To be noted: small-molecule microarray binding, higher = more signal.
Regarding `Oc1ccc2cc[n+](Cc3cccc(OC(F)(F)F)c3)cc2c1`, the composite z-score is -0.28.

With `CC1CC/C=C\[C@H]2OC34C=CCN(CCN5CCOCC5)C(=O)[C@H]3N(CCCCCO)C(=O)[C@@H]4C2C(=O)O1` (some centres not stated), the composite z-score was -1.25. As to `C=C(C(=O)CC[C@@H](OC(=O)c1cccnc1)c1ccc(CO)o1)C(C)C`, the composite z-score came out at 1.24. The compound `C=CCC(OC(C)=O)[C@@H]1[C@@H](N(Cc2cc3ccccc3o2)C(=O)c2cccc3ccccc23)c2cc(OCCCO)ccc2N1C(=O)Cc1ccc(OC)cc1` (some centres not stated) came in with a composite z-score of -0.0427. Then `C=CCN1C(=O)[C@]2(COC(c3ccc(OCCCO)cc3)=N2)Cc2ccccc21`, with 0.487; and `O=C(NCc1ccccc1)[C@@H]1c2ccccc2C(=O)N(C2CCCCC2)[C@H]1c1ccc(CO)cc1`, with 0.467. With `[N-]=[N+]=NCc1ccccc1C[C@@]1(C(=O)NCc2ccccc2)N=C(c2ccc(OCCCO)cc2)O[C@@H]1c1ccccc1CN=[N+]=[N-]`, the composite z-score was determined as 1.3. The compound `CCOC(=O)C=Cc1cccc(OC)c1O` registered a composite z-score of 0.0147. `CN(C)CCCC[C@@H]1NC(=O)[C@H]2C[C@@H](C(=O)NCCCCCNC(=O)CS)[C@@H](c3ccc(O)cc3)N2C1=O` showed a composite z-score of -1.38. The same measure for `COC(=O)[C@@]1(Cc2ccccc2)[C@H]2c3cc(C(=O)N(C)C)n(Cc4cc(F)c(F)c(F)c4)c3C[C@H]2CN1C(=O)c1ccccc1`: 1.32; for `C=C(C)[C@@H]1CC=C(C(O)C2C=CC3C(=O)N(Cc4ccccc4)C(=O)C3N2n2cnnc2)CC1` (some centres not stated): -0.0341.

`O=C(NCCN1CCOCC1)[C@@H]1c2ccccc2C(=O)N(Cc2cc(F)cc(C(F)(F)F)c2)[C@H]1c1ccc(CO)cc1` registered a composite z-score of 0.463.
